Experimental data published in PubChem BioAssay (EPA / NIEHS).
Records with an inconclusive call do not appear. Activity calls are given as the source filed them. How the source made its calls, unless noted: active means hit-call score of the fitted dose curve at least 0.9, where 1 is the maximum; inactive means score below 0.9.

Columns and labels:
[1] = CCTE_Shafer_MEA_dev_firing_rate_mean: CCTE's Neural Network Formation Assay for Mean Firing Rate, Shafer Lab (AID 2284031)
How it was run: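 Primary rat cortical neurons on 48-well MEA plates, exposed from plating day 0 with dosing renewed on DIV 5 and 9. Mean well firing rate over active electrodes, recorded days 5, 7, 9, 12, summarised as trapezoidal AUC.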

[2] = CCTE_Shafer_MEA_dev_per_burst_spike_percent: CCTE's Neural Network Formation Assay for Percent of Spikes in a Burst, Shafer Lab (AID 2284032)
How it was run: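 Rat primary cortical neurons on 16-electrode MEA wells, dosed from plating day 0 for 12 days with renewal on DIV 5 and 9; spikes-in-bursts percentage averaged over bursting electrodes, collapsed as AUC across days 5, 7, 9, 12; loss direction versus DMSO.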

[3] = CCTE_Shafer_MEA_dev_active_electrodes_number: CCTE's Neural Network Formation Assay for Number of Active Electrodes, Shafer Lab (AID 2284040; active means hit-call score of the fitted dose curve at least 0.9, where 1 is the maximum)
How it was run: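 Primary rat cortical neurons on 16-electrode MEA wells, exposed from day 0 through day 12 with compound renewed at DIV 5 and 9 feeds. Active electrodes (mean firing ≥5 spikes/min) counted at DIV 5, 7, 9, 12; trapezoidal AUC across days, loss-of-signal versus DMSO.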

[4] = CCTE_Shafer_MEA_dev_burst_rate: CCTE's Neural Network Formation Assay for Burst Rate, Shafer Lab (AID 2284042)
How it was run: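 Primary rat cortical neurons on PEI-coated 48-well MEA plates (laminin added with cells at plating) (16 electrodes/well), exposed from plating to day 12, dosing renewed at DIV 5 and 9. Burst rate averaged over active electrodes, recorded DIV 5, 7, 9, 12, summarized as AUC; loss versus DMSO.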

[5] = CCTE_Shafer_MEA_dev_bursting_electrodes_number: CCTE's Neural Network Formation Assay for Number of Bursting Electrodes, Shafer Lab (AID 2284043; active means hit-call score of the fitted dose curve at least 0.9, where 1 is the maximum)
How it was run: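 Primary rat cortical neurons plated on 16-electrode MEA wells, exposed from day 0 with compound renewed at DIV 5 and 9. Electrodes bursting ≥1 burst per 2 min counted on days 5, 7, 9 and 12; trapezoidal AUC across days, fitted for loss versus DMSO.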

[6] = CCTE_Shafer_MEA_dev_per_burst_interspike_interval: CCTE's Neural Network Formation Assay for Burst Interspike Interval, Shafer Lab (AID 2284044);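 further: mean spike spacing inside bursts as AUC over recordings on days 5 7 9 12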
How it was run: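 Rat cortical primary cultures, 16 electrodes/well; compound from plating, renewed with full media change DIV 5 and 9. Spikes via adaptive detector; per-burst ISI well-mean over active bursting electrodes; AUC of DIV 5/7/9/12 recordings; loss-direction fit vs DMSO.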

[7] = CCTE_Shafer_MEA_dev_burst_duration_mean: CCTE's Neural Network Formation Assay for Mean Burst Duration, Shafer Lab (AID 2284045)
How it was run: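 Primary rat cortical neurons on 48-well 16-electrode MEA plates, exposed from day 0 with renewal at DIV 5 and 9; spontaneous activity recorded on days 5, 7, 9, 12. Well-mean burst duration across bursting electrodes, collapsed as trapezoidal AUC; DMSO baseline.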

[8] = CCTE_Shafer_MEA_dev_interburst_interval_mean: CCTE's Neural Network Formation Assay for Mean Interburst Interval, Shafer Lab (AID 2284046);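 further: well-mean interburst interval of bursting electrodes as AUC over four recording days; curve fitted for decrease in interburst interval relative to DMSO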
How it was run: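 Recordings on days 5, 7, 9 and 12 give well-mean interburst interval across actively bursting electrodes, summarized as area under the curve. Cultures: rat cortical neurons, continuous exposure from day 0, compound renewed at feeds; decrease analyzed versus DMSO.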

[9] = CCTE_Shafer_MEA_dev_inter_network_spike_interval_mean: CCTE's Neural Network Formation Assay for Mean Inter-network Spike Interval, Shafer Lab (AID 2284047)
How it was run: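 Primary rat cortical neurons on 16-electrode MEA wells, exposed from plating day 0 through DIV 12, compound renewed at DIV 5 and 9 media changes. Mean interval between network-spike peaks recorded DIV 5, 7, 9, 12; collapsed as trapezoidal AUC, fitted downward versus DMSO.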

[10] = CCTE_Shafer_MEA_dev_network_spike_number: CCTE's Neural Network Formation Assay for Number of Network Spikes, Shafer Lab (AID 2284048)
How it was run: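 Primary rat cortical neurons on PEI/laminin 48-well MEA plates, dosed from plating day 0 for 12 days, renewed at DIV 5 and 9. Network spike counts recorded DIV 5, 7, 9, 12, collapsed as trapezoidal AUC; DMSO baseline.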

[11] = CCTE_Shafer_MEA_dev_network_spike_peak: CCTE's Neural Network Formation Assay for Mean Number of Electrodes in Network Spike, Shafer Lab (AID 2284049)
How it was run: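 Network-spike peak electrode count from recordings on days 5, 7, 9 and 12 was combined as trapezoidal area under the curve. Rat cortical cultures were treated continuously from plating, with compound renewed at each feed (DIV 5, 9); fits versus DMSO.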

[12] = CCTE_Shafer_MEA_dev_spike_duration_mean: CCTE's Neural Network Formation Assay for Mean Spike Duration, Shafer Lab (AID 2284051);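 further: mean network spike duration pooled as area under curve over DIV 5 to 12 recordings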
How it was run: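 Primary rat cortical neurons on 16-electrode MEA wells (PEI-coated, laminin in plating drop), exposed from plating through DIV 12 with compound renewed at DIV 5 and 9. Mean network-spike duration recorded DIV 5, 7, 9, 12; trapezoidal AUC across days, DMSO baseline.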

[13] = CCTE_Shafer_MEA_dev_network_spike_duration_std: CCTE's Neural Network Formation Assay for Standard Deviation of Network Spike Duration, Shafer Lab (AID 2284052);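 further: area under curve of spike duration SD across recording days 5 to 12; hits are decreases in network spike duration SD versus DMSO vehicle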
How it was run: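 Primary rat cortical neurons on PEI-coated 16-electrode MEA wells, exposed from plating day 0 through day 12 with compound renewed at DIV 5 and 9. Network spike duration SD recorded on days 5, 7, 9, 12, collapsed as trapezoidal AUC; loss-of-signal fit versus DMSO.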

[14] = CCTE_Shafer_MEA_dev_per_network_spike_spike_number_mean: CCTE's Neural Network Formation Assay for Mean Number of Spikes in a Network Spike, Shafer Lab (AID 2284053)
How it was run: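 Primary rat cortical neurons on 48-well, 16-electrode MEA plates were exposed from plating to DIV 12, with dosing renewed on DIV 5 and 9. Spikes per network spike (0.05 s peak window) were recorded on DIV 5, 7, 9 and 12 and collapsed as trapezoidal AUC versus DMSO.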

[15] = CCTE_Shafer_MEA_dev_per_network_spike_spike_percent: CCTE's Neural Network Formation Assay for Percent of Spikes in a Network Spike, Shafer Lab (AID 2284054)
How it was run: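 Rat primary cortical neurons were grown on 48-well MEA plates (16 electrodes/well), exposed from plating day 0 through day 12, with treatment renewed on DIV 5 and 9. Percent of spikes within 0.05 s network-spike peaks was measured, summarised as AUC across days 5, 7, 9, 12.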

[16] = CCTE_Shafer_MEA_dev_mutual_information_norm: CCTE's Neural Network Formation Assay for Mutual Information Normalization, Shafer Lab (AID 2284091)
How it was run: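 Primary rat cortical neurons on PEI-coated 48-well MEA plates, 1.5 x 10^5 cells/well, exposed from day 0 through day 12 with re-dosing at DIV 5 and 9. Mutual information between electrodes recorded days 5, 7, 9, 12; trapezoidal AUC, loss-of-signal fit versus DMSO.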

[17] = CCTE_Shafer_MEA_dev_correlation_coefficient_mean: CCTE's Neural Network Formation Assay for Mean Correlation Coefficient, Shafer Lab (AID 2284093)
How it was run: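 Spontaneous activity recorded on days 5, 7, 9 and 12 post-plating; pairwise spike correlations are averaged across active electrodes and collapsed to an area-under-curve. Rat cortical cultures are dosed from plating through 12 days, with compound renewed at media changes.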

[18] = UKN2_HCS_IMR90_neural_migration: University of Konstanz (UKN) Leist Lab Neural Crest Cell Migration Assay in human induced IMR90 Pluripotent Stem Cells (UKN2) (AID 2284204); settings: actives raise or lower the signal
How it was run: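 iPSC-derived IMR90 neural crest cells seeded around stoppers on PLO/laminin/fibronectin; migration started in N2-S medium with EGF/FGF, compounds added after 24 h for 24 h. Migration into cell-free area imaged after calcein-AM/Hoechst staining; bidirectional fit versus DMSO.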

[19] = IUF_NPC1b_proliferation_BrdU_72hr: Leibniz Research Institute for Environmental Medicine (IUF) 72-hour Neural Progenitor Cell Bromodeoxyuridine (BrdU) Proliferation Assay (NPC1b) (AID 2284207)
How it was run: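 BrdU luminescence ELISA quantified DNA synthesis over the last 16 h of a 72 h exposure, fitted against DMSO. Primary hNPC spheres from gestational week 16-19 cortex grown with EGF/FGF at 37C, pH 7.2-7.6.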

[20] = IUF_NPC1a_proliferation_area_72hr: Leibniz Research Institute for Environmental Medicine (IUF) 72-hour Neural Progenitor Cell Proliferation Area Assay (NPC1a) (AID 2284208)
How it was run: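 Read-out: increase in sphere area over 72 h by automated phase-contrast imaging, fitted in positive direction versus DMSO baseline. One hNPC sphere (0.25-0.35 mm) per well in EGF/FGF medium; growth-factor withdrawal served as positive control.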

[21] = IUF_NPC1_viability_72hr: Viability Assessment at 72 hours in the Leibniz Research Institute for Environmental Medicine (IUF) Neural Progenitor Cell Proliferation Assay (NPC1) (AID 2284209)
How it was run: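 Single spheres (0.25-0.35 mm) of human fetal cortex-derived neural progenitor cells were grown in proliferation medium with EGF and FGF at 37C and 5% CO2. They were exposed for 72 h without renewal, and viability was read by alamar blue resorufin fluorescence.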

[22] = CCTE_Mundy_HCI_Cortical_Synap_Neur_Matur_NeuriteSpotCountPerNeuriteLength: CCTE's Synaptogenesis and Neurite Maturation Assay in rat cortical cells for Neurite Spot Count per Neurite Length, Mundy Lab (AID 2284210)
How it was run: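 Rat primary cortical cultures, AraC added at DIV 5 to suppress glia; chemical exposure from DIV 7 to DIV 12. Fixed cells stained for MAP2 and synaptophysin plus Hoechst; synaptophysin puncta per neurite length quantified by high-content imaging, relative to DMSO.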

[23] = CCTE_Mundy_HCI_Cortical_NOG_NeuriteCount: CCTE's Neurite Outgrowth Assay in rat cortical cells for Neurite Count, Mundy Lab (AID 2284212);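 further: cells fixed about two days after chemical exposure began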
How it was run: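 Neurite number per cell from high-content imaging of betaIII-tubulin immunostaining, with Hoechst nuclear counterstain.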

Measured: AC50

Cc1[nH]n(C)c(=O)c1C(=O)c1ccc(C(F)(F)F)cc1S(C)(=O)=O
active: [19] 43.4 µM
inactive: all other assays above
